Screening data as filed in PubChem.
HSF-1 act – HSF-1 activators, primary screen, NIH3T3-HGL cells, MG132 stress, luminescence, single point; NIH3T3-HGL HSF-1 luciferase reporter, 8 h; 100% = twice DMSO control signal; activation, % at 9 µM; 300,000 compounds, 1.7% hits;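 active = mean replicate activation of at least 50% with a set share of replicates each reaching 50%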
HSP90 refold inh – HSP90 inhibitors, primary screen, cell lysate, luminescence; Heat shock protein HSP 90 (rabbit reticulocyte lysate; luciferase refolding); Rabbit reticulocyte lysate, luciferase refolding luminescence, 3 h; inhibition, % at 5.6 µM; 290,000 compounds, 0.91% hits; AID 1789, 2009;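 active = inhibition above the screen-wide mean plus 3 SD, computed separately per campaign, cut at about 16% in these data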;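 also: inhibitors lower the luminescence because luciferase stays unfolded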
HSF1 inh – HSF1 inhibitors in luciferase reporter cells, primary screen, cell-based, NIH3T3, luminescence. 300,000 compounds, 0.77% hits. activity change, negative = inhibition, % at 7.5 µM (by protocol). NIH3T3-HGL HSE-luciferase, MG132-induced, luminescence 8 h; hits give low values. AID 2098, 2009;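 active = more than half of replicate wells show activity change below -50%, luminescence cut by over half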;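 also: luciferase reports HSF-1 transcriptional activity via heat shock element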
GAA850 FXN act – FXN promoter activators, primary screen, cell-based, luciferase luminescence, HEK293 lucGAA850; activation, % at 6 µM; 360,000 compounds, 0.56% hits; HEK293 lucGAA850 FXN promoter luciferase reporter, 24 h; percent of 10 µM SAHA response; AID 540364, 2011;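 active = activation above the average of all compounds screened plus 3 SD, cutoff fixed separately per campaign, cut at about 7.5% in these data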
AHR activator – AHR activators, primary screen, cell-based, luminescence, luciferase reporter, human; AHR-responsive luciferase reporter cells; activation, % at 5 µM; 320,000 compounds, 2.5% hits; AID 2796, 2010; in the data active = activation above about 47%
Target sequence (P35869 whole entry, looked up): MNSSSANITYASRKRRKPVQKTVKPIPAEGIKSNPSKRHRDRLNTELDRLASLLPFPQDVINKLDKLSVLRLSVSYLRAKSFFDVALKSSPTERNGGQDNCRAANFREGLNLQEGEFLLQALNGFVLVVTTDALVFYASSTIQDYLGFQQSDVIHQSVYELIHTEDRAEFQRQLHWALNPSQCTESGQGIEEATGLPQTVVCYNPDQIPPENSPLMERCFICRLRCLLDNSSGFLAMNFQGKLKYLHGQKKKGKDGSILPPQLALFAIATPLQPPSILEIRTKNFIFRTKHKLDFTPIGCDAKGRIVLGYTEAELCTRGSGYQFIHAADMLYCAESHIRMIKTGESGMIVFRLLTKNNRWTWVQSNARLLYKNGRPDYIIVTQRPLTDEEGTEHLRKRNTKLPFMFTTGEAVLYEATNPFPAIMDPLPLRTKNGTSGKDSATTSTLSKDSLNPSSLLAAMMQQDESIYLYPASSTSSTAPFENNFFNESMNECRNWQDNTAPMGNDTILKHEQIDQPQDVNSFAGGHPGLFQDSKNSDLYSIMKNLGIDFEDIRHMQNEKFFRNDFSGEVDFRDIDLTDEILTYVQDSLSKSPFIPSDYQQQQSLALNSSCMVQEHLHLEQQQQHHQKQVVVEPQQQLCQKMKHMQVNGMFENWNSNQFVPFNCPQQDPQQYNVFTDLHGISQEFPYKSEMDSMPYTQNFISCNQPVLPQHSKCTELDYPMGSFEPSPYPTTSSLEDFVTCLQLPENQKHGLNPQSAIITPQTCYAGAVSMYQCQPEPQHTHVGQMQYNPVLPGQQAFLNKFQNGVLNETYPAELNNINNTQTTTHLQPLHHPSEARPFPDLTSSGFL
NR0B1 inh – DAX1 (NR0B1) inhibitors, primary screen, cell-based, HEK293, Gal4-DAX1, luciferase luminescence | inhibition, % at 6.75 µM | 340,000 compounds, 0.99% hits | Nuclear receptor subfamily 0 group B member 1 (Homo sapiens), P51843 | HEK293 Gal4-DAX1 luciferase reporter;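 active = inhibition above the mean over all tested compounds plus 3 SD, cut at about 4.2% in these data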;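 also: inhibition shows as a rise in luminescence from relieved DAX1 repression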
GAA30 counter – GAA30 FXN promoter activators, confirmation, counter-screen for GAA850 frataxin promoter activator project, cell-based, luminescence, HEK293, lucGAA30, triplicate; shares compounds with GAA850 FXN act; HEK293 lucGAA30 FXN promoter luciferase, 24 h; DMSO = 0%, 5 µM ipriflavone = 100%; activation, % at 6 µM; 1,900 compounds, 66% hits;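 active = mean activation above the mean of solvent-only control wells plus 3 SD, cut at about 22% in these data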;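 also: counterscreen of GAA850 promoter hits where activity marks nonselective or luminescence artifacts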
GAA850 confirm – FXN GAA850 promoter activators in reporter cells, confirmation, cell-based, luminescence, HEK293 lucGAA850, triplicate; activation, % at 6 µM; 1,900 compounds, 86% hits; shares compounds with GAA850 FXN act; HEK293 lucGAA850 FXN promoter luciferase reporter, 24 h; 100% = activation by SAHA; AID 588351, 2011;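 active = mean activation above a set limit taken from the primary screen, cut at about 8% in these data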
Of the large screens only hits and unclear results are named; the others gave an inactive call (follow-up assays come after a bar, where shown); ! = not active in a repeat. The list is not random: actives were taken first. Their share in the collection is about 5.9%.

O=S(=O)(Nc1ccc2c(c1)OCO2)c1cccs1	none
C=CCSc1nnc(-c2cc3c(s2)-c2ccccc2CC3)o1	GAA850 FXN act 8.7, AHR activator 66.1 | GAA30 counter 75.9 | GAA850 confirm 28.2
Cc1ccnc(Nc2nc(-c3sc(C)nc3C)cs2)c1	none (no result: HSP90 refold inh)
O=[N+]([O-])c1cccc(N/N=C/c2cccc(O)c2O)c1	HSF-1 act 65, GAA850 FXN act 8.7 | GAA30 counter 67 | GAA850 confirm 30
COc1ccc(CN2CCN(C(=O)Cn3nc(C(=O)O)c4ccccc4c3=O)CC2)cc1F	none
O=C(O)c1ccc(NC(=S)NC(=O)c2ccc3ccccc3c2)cc1	none
c1ccc(C2Nc3cccc4cccc(c34)N2)cc1	none
N#C/C(=C\c1cccs1)C(=O)Nc1ccccn1	GAA850 FXN act 8.9, NR0B1 inh 6.9 | GAA30 counter 106 | GAA850 confirm 34
CC1CCN(c2nnc(NC(=O)Cn3c(=O)oc4ccccc43)s2)CC1	GAA850 FXN act 15 | GAA30 counter inactive | GAA850 confirm inactive
CCc1ccc(O)c(-c2cc(C(=O)Nc3cccnc3)[nH]n2)c1	GAA850 FXN act 7.8 | GAA30 counter 97 | GAA850 confirm 31
O=C(NCC1CCCCC1)c1cc([N+](=O)[O-])ccc1N1CCOCC1	none
NC(=O)[C@@H]1CCCN1C(=O)c1ccc2oc(CCc3ccccc3)nc2c1	GAA850 FXN act 7.8 (no result: AHR activator) | GAA30 counter 73.6 | GAA850 confirm 30.8
COc1ccc(NC(=S)NC(=O)/C=C/c2ccccc2)cc1	none
COc1ccc(CC(=O)Nc2ccc(OC)c(NC(=O)c3ccco3)c2)cc1	none
CCOc1ccc2nc(SCC(=O)c3cccs3)sc2c1	HSF-1 act 61, GAA850 FXN act 8.6 | GAA30 counter 102 | GAA850 confirm 29
O=C(COC(=O)Cn1cnc2ccccc21)Nc1ccc2c(c1)C(=O)c1ccccc1C2=O	GAA850 FXN act 8.7 | GAA30 counter 108 | GAA850 confirm 46
O=C(CCl)Nc1ccc(N2CCCCCC2)cc1	GAA850 FXN act 7.7 | GAA30 counter inactive | GAA850 confirm 29
COCCNC(=O)CSc1ccccc1C(=O)NC1CCSc2ccccc21 (stereo not given)	none
CCCCCn1c(=NC(=O)c2ccco2)c(C(=O)OCC)cc2c(=O)n3ccccc3nc21	GAA850 FXN act 8.0! | GAA30 counter inactive | GAA850 confirm 9.0
C=CC(=O)Oc1ccc(N2Cc3ccccc3C2=O)cc1	HSF-1 act 70, GAA850 FXN act 8.0 (no result: HSP90 refold inh, NR0B1 inh) | GAA30 counter 32 | GAA850 confirm inactive
CCOc1ccc(-c2nc(CCl)cs2)cc1	GAA850 FXN act 7.6 | GAA30 counter 114.2 | GAA850 confirm 37.2
Cc1cc(C)nc(SCC(=O)NC2=NN=C(c3ccc(Br)cc3)CS2)n1	none
Cc1cccc(CCNC(=O)c2cccc(NC3=NC4CS(=O)(=O)CC4S3)c2)c1 (stereo not given)	GAA850 FXN act 16.4 | GAA30 counter inactive | GAA850 confirm inactive
CCC(C)NC(=O)CSc1nnc(-c2ccc(OC)c(OC)c2)c(-c2ccc(OC)c(OC)c2)n1 (stereo not given)	none
CC(NC(=O)/C(C#N)=C/c1ccc([N+](=O)[O-])o1)c1ccccc1 (stereo not given)	HSF1 inh -62, GAA850 FXN act 10 | GAA30 counter inactive | GAA850 confirm 8.5
COc1ccc(OC(F)(F)F)cc1CC1(C)C(=O)Nc2ccc(-c3ccsc3)cc21 (stereo not given)	GAA850 FXN act 13 (no result: HSF-1 act, HSP90 refold inh, HSF1 inh, AHR activator, NR0B1 inh) | GAA30 counter inactive | GAA850 confirm 9.0
O=C(Oc1c(CN2CCOCC2)cc(Cl)c2cccnc12)c1ccccc1F	GAA850 FXN act 7.7 | GAA30 counter inactive | GAA850 confirm 14.0
CC(C)CCn1c(SCC(N)=O)nc2c1c(=O)n(C)c(=O)n2C	GAA850 FXN act 10.9 | GAA30 counter inactive | GAA850 confirm 9.7
O=C(Nc1ccc(CN2CCCCC2)cc1)Nc1ccccc1Cl	none
Cc1cc(Br)ccc1S(=O)(=O)NCc1ccccc1	none
O=C(Nc1nccs1)c1ccc(-c2ccc(Cl)cc2Cl)o1	HSF-1 act inconclusive
COC(=O)[C@@H]1[C@@H](C#N)C2(c3ccccc3-c3ccccc32)N(c2ccc(Cl)cc2)N1C#N	GAA850 FXN act 12 | GAA30 counter inactive | GAA850 confirm 19
C/C(=N\NC(=O)c1c(C)nc2ccccn12)c1ccc(N2CCOCC2)cc1	none
COc1cc2sc3cc(NCCCN4CCOCC4)ccc3c(=O)c2cc1OC	GAA850 FXN act 9.8 (no result: HSF-1 act, HSP90 refold inh, HSF1 inh) | GAA30 counter 114.2 | GAA850 confirm 37.0
CCCc1nn(C)c(C(=O)Nc2cccc(C)c2)c1Cl	none
CCCCCn1c(CN2CCN(c3cccc(Cl)c3)CC2)nc2c1c(=O)[nH]c(=O)n2C	GAA850 FXN act 8.5 | GAA30 counter inactive | GAA850 confirm inactive
Cc1ccc(N(CC(=O)NC(C)(C)C)C(=O)CS(=O)CC(=O)Nc2ccc3c(c2)OCO3)cc1 (stereo not given)	none
Cc1cc(NC(=O)C(Cl)c2ccccc2)no1 (stereo not given)	none
COc1cccc(-c2cnc(C(O)c3ccc(C)c(F)c3)[nH]2)c1 (stereo not given)	none (no result: HSF-1 act, HSP90 refold inh, HSF1 inh, AHR activator, NR0B1 inh)
Cc1ccc(Nc2cc(C)nc(NCc3ccccc3)n2)cc1	GAA850 FXN act 13 | GAA30 counter inactive | GAA850 confirm 15
ClCc1csc(-c2ccc(Cl)cc2)n1	none
c1ccc2c(c1)nnn2-c1ncnc2sccc12	GAA850 FXN act 10 | GAA30 counter 93 | GAA850 confirm 31
COc1ccc(OCCSc2nc3ccccc3c(=O)[nH]2)cc1	none
CCOC(=O)C1=C(COC(=O)/C=C/c2ccccc2Cl)NC(=O)NC1C (stereo not given)	GAA850 FXN act 8.0 | GAA30 counter 49 | GAA850 confirm 19
COc1ccc(/C=N/NC(=O)C(C)n2nnc3ccccc32)cc1OC (stereo not given)	GAA850 FXN act 8.5 | GAA30 counter inactive | GAA850 confirm 11
